According to PMC12529666, “Dysregulation of AGO2-miRNA dynamics underlies the AGO2-associated Lessel–Kreienkamp syndrome”:

B1: GCACCCTA (ssRNA)
RNA 1: GAGUUCUACAGUCCGACGAUCCCAACGCACCCUACACCUGGAAUUCUCGGGUGCCAA
RNA 2: UGGAGUGUGACAAUGGUGUUUG
DNA 1: GATCGTCGGACTGTAGAACTC
DNA 2: TTGGCACCCGAGAATTCCA
modifications: constant regions annealed to DNA blockers; guide miR-122 5' phosphate
B2: GCACCTCG (ssRNA)
RNA 1: GAGUUCUACAGUCCGACGAUCCCAACGCACCUCGCACCUGGAAUUCUCGGGUGCCAA
RNA 2: UGGAGUGUGACAAUGGUGUUUG
DNA 1: GATCGTCGGACTGTAGAACTC
DNA 2: TTGGCACCCGAGAATTCCA
modifications: constant regions annealed to DNA blockers; guide miR-122 5' phosphate
B3: GCGTTTCG (ssRNA)
RNA 1: GAGUUCUACAGUCCGACGAUCCCAACGCGUUUCGCACCUGGAAUUCUCGGGUGCCAA
RNA 2: UGGAGUGUGACAAUGGUGUUUG
DNA 1: GATCGTCGGACTGTAGAACTC
DNA 2: TTGGCACCCGAGAATTCCA
modifications: constant regions annealed to DNA blockers; guide miR-122 5' phosphate
B4: GTGCCTTG (ssRNA)
RNA 1: GAGUUCUACAGUCCGACGAUCCCAACGUGCCUUGCACCUGGAAUUCUCGGGUGCCAA
RNA 2: UGGAGUGUGACAAUGGUGUUUG
DNA 1: GATCGTCGGACTGTAGAACTC
DNA 2: TTGGCACCCGAGAATTCCA
modifications: constant regions annealed to DNA blockers; guide miR-122 5' phosphate
B5: GCGCCTCG (ssRNA)
RNA 1: GAGUUCUACAGUCCGACGAUCCCAACGCGCCUCGCACCUGGAAUUCUCGGGUGCCAA
RNA 2: UGGAGUGUGACAAUGGUGUUUG
DNA 1: GATCGTCGGACTGTAGAACTC
DNA 2: TTGGCACCCGAGAATTCCA
modifications: constant regions annealed to DNA blockers; guide miR-122 5' phosphate
B6: GCGTTTTA (ssRNA)
RNA 1: GAGUUCUACAGUCCGACGAUCCCAACGCGUUUUACACCUGGAAUUCUCGGGUGCCAA
RNA 2: UGGAGUGUGACAAUGGUGUUUG
DNA 1: GATCGTCGGACTGTAGAACTC
DNA 2: TTGGCACCCGAGAATTCCA
modifications: constant regions annealed to DNA blockers; guide miR-122 5' phosphate
B7: ACGTCTCG (ssRNA)
RNA 1: GAGUUCUACAGUCCGACGAUCCCAACACGUCUCGCACCUGGAAUUCUCGGGUGCCAA
RNA 2: UGGAGUGUGACAAUGGUGUUUG
DNA 1: GATCGTCGGACTGTAGAACTC
DNA 2: TTGGCACCCGAGAATTCCA
modifications: constant regions annealed to DNA blockers; guide miR-122 5' phosphate
B8: ATGCCTTA (ssRNA)
RNA 1: GAGUUCUACAGUCCGACGAUCCCAACAUGCCUUACACCUGGAAUUCUCGGGUGCCAA
RNA 2: UGGAGUGUGACAAUGGUGUUUG
DNA 1: GATCGTCGGACTGTAGAACTC
DNA 2: TTGGCACCCGAGAATTCCA
modifications: constant regions annealed to DNA blockers; guide miR-122 5' phosphate
B9: GCATCCCA (ssRNA)
RNA 1: GAGUUCUACAGUCCGACGAUCCCAACGCAUCCCACACCUGGAAUUCUCGGGUGCCAA
RNA 2: UGGAGUGUGACAAUGGUGUUUG
DNA 1: GATCGTCGGACTGTAGAACTC
DNA 2: TTGGCACCCGAGAATTCCA
modifications: constant regions annealed to DNA blockers; guide miR-122 5' phosphate
B10: GCATCCTA (ssRNA)
RNA 1: GAGUUCUACAGUCCGACGAUCCCAACGCAUCCUACACCUGGAAUUCUCGGGUGCCAA
RNA 2: UGGAGUGUGACAAUGGUGUUUG
DNA 1: GATCGTCGGACTGTAGAACTC
DNA 2: TTGGCACCCGAGAATTCCA
modifications: constant regions annealed to DNA blockers; guide miR-122 5' phosphate
B11: GCGCCTTG (ssRNA)
RNA 1: GAGUUCUACAGUCCGACGAUCCCAACGCGCCUUGCACCUGGAAUUCUCGGGUGCCAA
RNA 2: UGGAGUGUGACAAUGGUGUUUG
DNA 1: GATCGTCGGACTGTAGAACTC
DNA 2: TTGGCACCCGAGAATTCCA
modifications: constant regions annealed to DNA blockers; guide miR-122 5' phosphate

Each binder was assayed against AGO2 L192P (Homo sapiens, UniProt Q9UKV8 1-859, L192P;S387D;S824A;S828D;S831D;S834A) (assay: RNA Bind-n-Seq (nitrocellulose filter binding and sequencing); miR-122 guide loaded in AGO2; 60 min incubation; 30 mM Tris pH 8.0, 100 mM potassium acetate, 2 mM magnesium acetate, 0.5 mM TCEP, 0.005% NP-40, 0.01 mg/ml yeast tRNA; 3 nM AGO2-miR-122, 100 nM RNA library; 60; high values mean tight binding). Conditions: protein: recombinant; tags: His6 (N-terminal, pFastBac HTA).
How it was run: (§1)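 His-tagged AGO2 was expressed in Sf9 insect cells by baculovirus, loaded with a synthetic guide RNA, and purified by Ni-NTA and a biotinylated capture oligo. Bound RNA was extracted, reverse-transcribed, barcode-amplified and Illumina-sequenced. Fold enrichment is each sequence's read fraction divided by its input-library read fraction.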

AGO2 L192P, sequence (Q9UKV8 whole entry L192P/S387D/S824A/S828D/S831D/S834A): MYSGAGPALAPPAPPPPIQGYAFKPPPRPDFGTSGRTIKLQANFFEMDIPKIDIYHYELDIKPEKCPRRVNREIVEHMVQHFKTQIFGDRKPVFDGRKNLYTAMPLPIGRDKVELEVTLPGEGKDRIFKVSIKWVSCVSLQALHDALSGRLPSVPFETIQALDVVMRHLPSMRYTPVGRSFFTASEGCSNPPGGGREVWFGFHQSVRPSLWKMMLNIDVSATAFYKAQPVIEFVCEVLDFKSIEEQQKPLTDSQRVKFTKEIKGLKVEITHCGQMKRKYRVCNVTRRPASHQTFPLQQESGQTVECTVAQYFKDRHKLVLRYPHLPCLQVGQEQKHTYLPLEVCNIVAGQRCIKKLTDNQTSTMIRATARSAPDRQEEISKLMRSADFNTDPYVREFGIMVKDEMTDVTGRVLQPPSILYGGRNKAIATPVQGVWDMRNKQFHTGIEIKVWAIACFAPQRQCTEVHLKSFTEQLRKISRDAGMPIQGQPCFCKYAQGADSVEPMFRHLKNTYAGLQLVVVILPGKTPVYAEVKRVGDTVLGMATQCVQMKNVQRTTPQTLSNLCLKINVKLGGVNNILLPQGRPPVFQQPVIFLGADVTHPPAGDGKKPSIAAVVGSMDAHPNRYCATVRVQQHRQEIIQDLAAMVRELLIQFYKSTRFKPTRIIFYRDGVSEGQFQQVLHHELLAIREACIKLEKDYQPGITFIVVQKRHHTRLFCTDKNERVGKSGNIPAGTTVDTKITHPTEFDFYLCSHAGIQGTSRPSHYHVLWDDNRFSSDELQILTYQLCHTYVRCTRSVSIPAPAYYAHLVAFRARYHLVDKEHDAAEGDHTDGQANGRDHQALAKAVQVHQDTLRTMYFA

Question: B1 was tested. Which binding signal did it give?
Answer: The binding signal was 0.515 fold enrichment over input.

Question: Which binding signal does the source give for B2 here?
Answer: The binding signal was 0.381 fold enrichment over input.

Question: How did the binding signal turn out when B3 was run?
Answer: Its binding signal is 0.361 fold enrichment over input.

Question: Which binding signal does the source give for B4 here?
Answer: The binding signal was 0.422 fold enrichment over input.

Question: B5 was tested. Which binding signal did it give?
Answer: The binding signal was 0.37 fold enrichment over input.

Question: How did the binding signal turn out when B6 was run?
Answer: The binding signal was 0.484 fold enrichment over input.

Question: B7 was tested. Which binding signal did it give?
Answer: Its binding signal is 0.32 fold enrichment over input.

Question: With B8 as the binder, how does the binding signal read?
Answer: The binding signal was 0.434 fold enrichment over input.

Question: B9 was tested. Which binding signal did it give?
Answer: Its binding signal is 0.48 fold enrichment over input.

Question: For B10, which binding signal is on record?
Answer: The binding signal was 0.47 fold enrichment over input.

Question: With B11 as the binder, how does the binding signal read?
Answer: The binding signal was 0.365 fold enrichment over input.

These binders were tested against AGO2 A367P (Homo sapiens, UniProt Q9UKV8 1-859, A367P;S387D;S824A;S828D;S831D;S834A) in the same assay as above. Conditions: protein: recombinant; tags: His6 (N-terminal, pFastBac HTA).
How it was run: as §1

AGO2 A367P, sequence (Q9UKV8 whole entry A367P/S387D/S824A/S828D/S831D/S834A): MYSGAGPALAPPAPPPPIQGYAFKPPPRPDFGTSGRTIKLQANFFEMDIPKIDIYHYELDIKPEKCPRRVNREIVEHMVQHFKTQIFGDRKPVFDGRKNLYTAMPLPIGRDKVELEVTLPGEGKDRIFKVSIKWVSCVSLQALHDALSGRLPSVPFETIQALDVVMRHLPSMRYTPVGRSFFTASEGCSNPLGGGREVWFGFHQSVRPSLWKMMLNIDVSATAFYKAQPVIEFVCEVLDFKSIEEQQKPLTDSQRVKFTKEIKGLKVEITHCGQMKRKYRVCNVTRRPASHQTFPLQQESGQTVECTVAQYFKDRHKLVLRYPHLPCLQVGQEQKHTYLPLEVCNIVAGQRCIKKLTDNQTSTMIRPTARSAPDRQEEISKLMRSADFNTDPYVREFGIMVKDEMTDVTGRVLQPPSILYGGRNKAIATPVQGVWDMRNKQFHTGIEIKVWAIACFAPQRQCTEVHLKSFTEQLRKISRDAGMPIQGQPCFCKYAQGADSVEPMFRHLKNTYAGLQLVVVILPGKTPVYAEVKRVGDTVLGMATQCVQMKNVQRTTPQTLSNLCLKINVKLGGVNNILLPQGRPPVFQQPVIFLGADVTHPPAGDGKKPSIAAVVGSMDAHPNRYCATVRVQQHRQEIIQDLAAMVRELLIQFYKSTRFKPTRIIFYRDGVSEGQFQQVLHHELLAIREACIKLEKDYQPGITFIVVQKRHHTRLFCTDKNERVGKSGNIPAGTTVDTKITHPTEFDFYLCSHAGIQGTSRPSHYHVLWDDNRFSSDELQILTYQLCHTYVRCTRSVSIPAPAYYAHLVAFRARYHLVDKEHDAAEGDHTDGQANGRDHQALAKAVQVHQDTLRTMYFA

Question: Which binding signal does the source give for B1 here?
Answer: The binding signal was 0.214 fold enrichment over input.

Question: With B2 as the binder, how does the binding signal read?
Answer: The binding signal was 0.15 fold enrichment over input.

Question: How did the binding signal turn out when B3 was run?
Answer: Its binding signal is 0.139 fold enrichment over input.

Question: How did the binding signal turn out when B4 was run?
Answer: The binding signal was 0.159 fold enrichment over input.

Question: For B5, which binding signal is on record?
Answer: Its binding signal is 0.145 fold enrichment over input.

Question: With B6 as the binder, how does the binding signal read?
Answer: The binding signal was 0.173 fold enrichment over input.

Question: For B7, which binding signal is on record?
Answer: The binding signal was 0.146 fold enrichment over input.

Question: With B8 as the binder, how does the binding signal read?
Answer: The binding signal was 0.179 fold enrichment over input.

Question: Which binding signal does the source give for B9 here?
Answer: Its binding signal is 0.201 fold enrichment over input.

Question: With B10 as the binder, how does the binding signal read?
Answer: The binding signal was 0.168 fold enrichment over input.

Question: How did the binding signal turn out when B11 was run?
Answer: Its binding signal is 0.15 fold enrichment over input.

The binders below were run against AGO2 T357M (Homo sapiens, UniProt Q9UKV8 1-859, T357M;S387D;S824A;S828D;S831D;S834A) in the same assay as above. Conditions: protein: recombinant; tags: His6 (N-terminal, pFastBac HTA).
How it was run: as §1

AGO2 T357M, sequence (Q9UKV8 whole entry T357M/S387D/S824A/S828D/S831D/S834A): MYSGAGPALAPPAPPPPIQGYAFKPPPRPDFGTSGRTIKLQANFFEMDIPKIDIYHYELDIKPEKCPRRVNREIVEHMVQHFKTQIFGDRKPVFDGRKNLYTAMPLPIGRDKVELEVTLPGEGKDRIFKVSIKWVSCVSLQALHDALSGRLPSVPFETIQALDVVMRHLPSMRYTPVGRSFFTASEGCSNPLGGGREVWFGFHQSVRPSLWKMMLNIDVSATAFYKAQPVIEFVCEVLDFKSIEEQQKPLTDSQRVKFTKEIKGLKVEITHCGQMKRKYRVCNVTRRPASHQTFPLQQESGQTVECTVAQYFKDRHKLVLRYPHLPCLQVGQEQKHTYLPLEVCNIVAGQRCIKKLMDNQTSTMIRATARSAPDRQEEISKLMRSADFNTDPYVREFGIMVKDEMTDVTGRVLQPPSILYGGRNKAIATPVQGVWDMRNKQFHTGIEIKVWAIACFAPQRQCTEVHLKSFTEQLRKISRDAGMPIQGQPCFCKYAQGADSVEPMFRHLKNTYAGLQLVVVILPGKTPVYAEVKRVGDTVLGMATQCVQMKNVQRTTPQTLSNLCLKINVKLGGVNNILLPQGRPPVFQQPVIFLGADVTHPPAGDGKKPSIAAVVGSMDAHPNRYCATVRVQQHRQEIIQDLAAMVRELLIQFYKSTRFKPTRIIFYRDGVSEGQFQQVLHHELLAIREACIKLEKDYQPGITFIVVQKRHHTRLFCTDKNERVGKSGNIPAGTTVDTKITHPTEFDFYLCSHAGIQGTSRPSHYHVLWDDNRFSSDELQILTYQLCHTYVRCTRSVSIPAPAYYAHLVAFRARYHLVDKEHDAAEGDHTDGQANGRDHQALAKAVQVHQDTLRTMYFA

Question: With B1 as the binder, how does the binding signal read?
Answer: Its binding signal is 0.601 fold enrichment over input.

Question: Which binding signal does the source give for B2 here?
Answer: The binding signal was 0.508 fold enrichment over input.

Question: B3 was tested. Which binding signal did it give?
Answer: The binding signal was 0.534 fold enrichment over input.

Question: B4 was tested. Which binding signal did it give?
Answer: The binding signal was 0.548 fold enrichment over input.

Question: How did the binding signal turn out when B5 was run?
Answer: The binding signal was 0.55 fold enrichment over input.

Question: For B6, which binding signal is on record?
Answer: Its binding signal is 0.582 fold enrichment over input.

Question: Which binding signal does the source give for B7 here?
Answer: The binding signal was 0.421 fold enrichment over input.

Question: For B8, which binding signal is on record?
Answer: The binding signal was 0.617 fold enrichment over input.

Question: For B9, which binding signal is on record?
Answer: The binding signal was 0.628 fold enrichment over input.

Question: For B10, which binding signal is on record?
Answer: Its binding signal is 0.563 fold enrichment over input.

Question: With B11 as the binder, how does the binding signal read?
Answer: Its binding signal is 0.532 fold enrichment over input.

These binders were tested against AGO2 F182del (Homo sapiens, UniProt Q9UKV8 1-859, S387D;S824A;S828D;S831D;S834A;del182-182) in the same assay as above. Conditions: protein: recombinant; tags: His6 (N-terminal, pFastBac HTA).
How it was run: as §1

AGO2 F182del, sequence (Q9UKV8 other isoform, or with tags, fused parts or gaps S387D;S824A;S828D;S831D;S834A;del182-182): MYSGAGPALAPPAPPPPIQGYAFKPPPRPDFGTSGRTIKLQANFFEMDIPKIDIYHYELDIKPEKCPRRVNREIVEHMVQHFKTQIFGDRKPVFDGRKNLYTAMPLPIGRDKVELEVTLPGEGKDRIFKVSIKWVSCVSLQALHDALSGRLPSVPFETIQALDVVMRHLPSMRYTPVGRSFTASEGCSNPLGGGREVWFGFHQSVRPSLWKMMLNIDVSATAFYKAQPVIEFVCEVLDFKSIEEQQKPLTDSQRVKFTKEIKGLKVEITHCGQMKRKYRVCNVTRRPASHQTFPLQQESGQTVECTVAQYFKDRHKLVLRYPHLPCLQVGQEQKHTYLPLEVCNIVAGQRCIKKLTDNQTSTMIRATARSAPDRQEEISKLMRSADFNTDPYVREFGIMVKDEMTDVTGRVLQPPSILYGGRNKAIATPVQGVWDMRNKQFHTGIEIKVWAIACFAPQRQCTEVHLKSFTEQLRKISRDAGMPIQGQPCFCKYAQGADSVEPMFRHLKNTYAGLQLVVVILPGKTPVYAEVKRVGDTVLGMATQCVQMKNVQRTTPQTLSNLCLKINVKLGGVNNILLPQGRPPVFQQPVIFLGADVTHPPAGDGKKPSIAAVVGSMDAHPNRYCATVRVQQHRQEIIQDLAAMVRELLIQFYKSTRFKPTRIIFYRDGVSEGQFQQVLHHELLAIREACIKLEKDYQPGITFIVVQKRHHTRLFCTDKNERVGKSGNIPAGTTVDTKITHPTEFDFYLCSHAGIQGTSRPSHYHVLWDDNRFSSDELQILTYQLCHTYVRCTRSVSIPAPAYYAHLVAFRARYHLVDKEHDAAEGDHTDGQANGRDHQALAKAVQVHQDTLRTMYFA

Question: B1 was tested. Which binding signal did it give?
Answer: Its binding signal is 0.327 fold enrichment over input.

Question: With B9 as the binder, how does the binding signal read?
Answer: Its binding signal is 0.282 fold enrichment over input.
